The nature of experiment [1]: anti-His antibody binders, primary screen, artefact control for SMM control protein annotation, biochemical, small-molecule microarray, 635 nm fluorescence (AID 1128).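 Note: score merges feature fluorescence with signal-to-noise for each printed compound spot.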 The following applies: anti-His Alexa647 antibody binding, higher = more signal.
For experiment [2], the system named is Human papillomavirus type 1a E7 protein (residues 1-88). In words: HPV1a E7 small-molecule binders, primary screen, biochemical, small-molecule microarray, residues 1-88, 635 nm (AID 1129). The following applies: small-molecule microarray binding, fluorescence 635 nm; higher = more signal.
Experiment [3] concerns the target Focal adhesion kinase 1 (Homo sapiens) (UniProt Q05397). In words: small-molecule microarray binders of FAK, primary screen, biochemical, 635/667 nm fluorescence, BSA, DTT (AID 1130).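 Note: composite of spot emission at 667 nm and signal to noise over triplicate slides.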 The following applies: PTK2 binding, 635 nm fluorescence, higher = more signal.
In experiment [4] the test system is Fibrinogen (Alexa647-labelled). The experiment in a line: fibrinogen binders on compound microarrays, profiling panel, artefact control for SMM control-protein annotation, biochemical, small-molecule microarray, 635/667 nm fluorescence (AID 1131).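 Note: z-score merges 667 nm fluorescence with per-spot signal-to-noise over triplicate slides.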 As to conditions: fibrinogen-A647 binding fluorescence, higher = more signal.
Experiment [5] has as its target Follistatin (Homo sapiens) (UniProt P19883). In words: follistatin binders on small-molecule microarrays, primary screen, biochemical, small-molecule microarray, 635/667 nm fluorescence (AID 1132). The following applies: FST binding, 635 nm fluorescence, higher = more signal.
The target of experiment [6] is Fibroblast growth factor 2 (Homo sapiens) (UniProt P09038). In words: FGF2 binders on small-molecule microarrays, primary screen, biochemical, small-molecule microarray, 635/667 nm fluorescence (AID 1133). The following applies: small-molecule microarray binding, FGF2, fluorescence 635/667; higher = more signal.
Experiment [7] is described as follows: mitochondrial membrane potential change in A549 cells, profiling panel, cell-based, JC-1 fluorescence, basal, 24 h, 100 nL (AID 1138).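 Note: A549 lung adenocarcinoma cells under basal conditions with no added stimulus; test concentration not given here.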 As to conditions: higher = more signal.
The subject of another experiment is Lefty1. The experiment in a line: Lefty1 binders on small-molecule microarrays, primary screen, biochemical, small-molecule microarray, 635/667 nm fluorescence (AID 1139). As to conditions: small-molecule microarray binding, fluorescence 635/667; higher = more signal.
Experiment [8] deals with wheat germ agglutinin (Triticum aestivum), Alexa647-labelled. The experiment in a line: wheat germ agglutinin binders on compound microarrays, profiling panel, artefact control for SMM control-protein annotation, biochemical, small-molecule microarray, 635/667 nm fluorescence (AID 1140).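 Note: score merges 667 nm feature emission with signal to noise over triplicate slides.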 As to conditions: WGA-A647 binding, 635 nm fluorescence, higher = more signal.
Experiment [9] concerns the target Luciferin 4-monooxygenase (Photinus pyralis) (UniProt P08659). The experiment in a line: firefly luciferase enzyme inhibitors, primary screen, biochemical, luminescence, purified enzyme, 2006 set (AID 1141).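 Note: cell-free assay with purified firefly luciferase at 100 ng per well in PBS; test concentration not given here.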 As to conditions: SteadyGlo luminescence, 30 min, higher = more signal, called active from +8 up or from −8 down.
Experiment [10] deals with Wnt5a (protein binding on small-molecule microarray). In words: Wnt5a binders on small-molecule microarray, primary screen, biophysical, 635/667 nm fluorescence (AID 1142).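 Note: fluorescence read at 667 nm with signal to noise per printed feature.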 The following applies: 635 nm fluorescence, higher = more signal.
A short description of experiment [11]: cell viability in Huh7 cells, primary screen, cytotoxicity control for HCV replication inhibitor project, CellTiter-Glo luminescence, basal, 48 h (AID 1143).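 Note: Huh7 hepatoma cells carrying a hepatitis C replication reporter with no stimulus; test concentration not given here.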 The following applies: Huh7 HCV replicon, higher = more signal, called active from +8 up or from −8 down.
Experiment [12] is described as follows: P. aeruginosa biofilm formation inhibitors, primary screen, PAO1 strain, BacTiter-Glo luminescence, LB-PBS (AID 1144). As to conditions: 12 h, higher = more signal.
Experiment [13] in a line: CREB reporter modulators without forskolin, primary screen, cell-based, PC12, CRE-LacZ reporter, unstimulated (AID 1145). As to conditions: no forskolin, luminescence, 4.5 h, higher = more signal, called active from +8 up or from −8 down.
Experiment [14] in a line: CREB reporter modulators under forskolin, primary screen, cell-based, PC12, CRE-LacZ reporter, forskolin-stimulated (AID 1146).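 Note: PC12 cells with 6xCRE LacZ reporter stimulated by forskolin 10 µM; beta-galactosidase reporter signal reflecting CREB driven transcription.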 The following applies: luminescence, 4.5 h, higher = more signal, called active from +8 up or from −8 down.
The target of experiment [15] is Streptavidin (Streptomyces avidinii) (UniProt P22629). In words: streptavidin binders on small-molecule microarray, primary screen, artefact control for SMM compound annotation, biophysical, 635/667 nm fluorescence (AID 1147).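 Note: signal reflects streptavidin binding to arrayed compounds as a control protein.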 As to conditions: streptavidin binding, higher = more signal.
Experiment [16] can be described thus: small-molecule binders of probe aInhba, primary screen, biochemical, small-molecule microarray, 635/667 nm fluorescence (AID 1148).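 Note: score merges 667nm spot fluorescence with signal-to-noise for antibody binding to printed compounds.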 The following applies: higher = more signal.
Experiment [17] addresses Torsin-1A (Homo sapiens) (UniProt O14656). In words: torsin A binders from cell lysate, primary screen, small-molecule microarray, wild-type, 635/667 nm (AID 1149). The following applies: COS7 hTOR1A-WT lysate, 635 nm fluorescence, higher = more signal.
Experiment [18] has the same target. In words: small-molecule binders of mutant TOR1A in lysate, primary screen, cell lysate, small-molecule microarray, COS7 lysate, 635/667 nm fluorescence (AID 1150).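 Note: score pools 667 nm emission and signal to noise measuring lysate protein binding.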 As to conditions: COS7 hTOR1A mutant lysate, 635 nm fluorescence, higher = more signal.
Experiment [19] relates to Sonic hedgehog protein (Shh). The experiment in a line: small-molecule binders of Shh protein, primary screen, biochemical, small-molecule microarray, 635/667 nm fluorescence (AID 1151).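 Note: Shh protein binding to compounds spotted on small-molecule microarray slides; score combines spot fluorescence intensity with signal-to-noise across triplicate slides.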 As to conditions: small-molecule microarray binding, 635 nm fluorescence; higher = more signal.

Structures are written as SMILES. The source made the active and inactive calls. Unless noted, the rule behind the calls is not given here.

Focal adhesion kinase 1 (Homo sapiens), sequence (Q05397 whole entry, looked up): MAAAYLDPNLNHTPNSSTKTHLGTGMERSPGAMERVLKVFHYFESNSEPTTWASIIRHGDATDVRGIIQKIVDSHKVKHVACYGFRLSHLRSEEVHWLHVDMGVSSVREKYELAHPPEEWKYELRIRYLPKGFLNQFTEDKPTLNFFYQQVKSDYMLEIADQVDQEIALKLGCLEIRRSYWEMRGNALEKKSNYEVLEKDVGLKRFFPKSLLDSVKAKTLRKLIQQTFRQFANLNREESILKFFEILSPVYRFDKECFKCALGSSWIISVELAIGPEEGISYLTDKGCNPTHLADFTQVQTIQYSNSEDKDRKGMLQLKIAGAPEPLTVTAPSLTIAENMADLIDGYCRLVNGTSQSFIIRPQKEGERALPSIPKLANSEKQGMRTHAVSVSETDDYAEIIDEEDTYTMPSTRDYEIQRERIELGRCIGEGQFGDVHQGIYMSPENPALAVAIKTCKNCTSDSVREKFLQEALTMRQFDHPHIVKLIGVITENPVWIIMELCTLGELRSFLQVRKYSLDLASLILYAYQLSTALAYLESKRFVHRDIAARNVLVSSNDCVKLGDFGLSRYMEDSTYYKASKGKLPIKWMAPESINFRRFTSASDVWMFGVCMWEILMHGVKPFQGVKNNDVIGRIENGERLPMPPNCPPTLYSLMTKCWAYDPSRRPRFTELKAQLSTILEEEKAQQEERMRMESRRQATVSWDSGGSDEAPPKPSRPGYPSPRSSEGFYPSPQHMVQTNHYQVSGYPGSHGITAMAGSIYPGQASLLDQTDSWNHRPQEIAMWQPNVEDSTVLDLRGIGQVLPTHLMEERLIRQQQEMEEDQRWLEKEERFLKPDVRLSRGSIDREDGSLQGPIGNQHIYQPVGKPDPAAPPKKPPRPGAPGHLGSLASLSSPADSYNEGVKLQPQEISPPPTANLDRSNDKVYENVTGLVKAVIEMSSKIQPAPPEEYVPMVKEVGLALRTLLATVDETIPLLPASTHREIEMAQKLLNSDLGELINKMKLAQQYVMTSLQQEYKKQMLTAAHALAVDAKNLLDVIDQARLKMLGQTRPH
Torsin-1A (Homo sapiens), sequence (O14656 whole entry, looked up): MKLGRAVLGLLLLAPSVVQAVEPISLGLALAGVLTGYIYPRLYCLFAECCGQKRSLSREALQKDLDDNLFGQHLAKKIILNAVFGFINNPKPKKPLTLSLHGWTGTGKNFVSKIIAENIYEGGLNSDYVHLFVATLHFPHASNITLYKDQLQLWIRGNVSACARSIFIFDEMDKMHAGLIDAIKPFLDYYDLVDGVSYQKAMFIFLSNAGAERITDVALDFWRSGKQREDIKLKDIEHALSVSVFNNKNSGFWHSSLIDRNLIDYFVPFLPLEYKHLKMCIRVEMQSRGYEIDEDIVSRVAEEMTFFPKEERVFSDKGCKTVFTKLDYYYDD
Luciferin 4-monooxygenase (Photinus pyralis), sequence (P08659 whole entry, looked up): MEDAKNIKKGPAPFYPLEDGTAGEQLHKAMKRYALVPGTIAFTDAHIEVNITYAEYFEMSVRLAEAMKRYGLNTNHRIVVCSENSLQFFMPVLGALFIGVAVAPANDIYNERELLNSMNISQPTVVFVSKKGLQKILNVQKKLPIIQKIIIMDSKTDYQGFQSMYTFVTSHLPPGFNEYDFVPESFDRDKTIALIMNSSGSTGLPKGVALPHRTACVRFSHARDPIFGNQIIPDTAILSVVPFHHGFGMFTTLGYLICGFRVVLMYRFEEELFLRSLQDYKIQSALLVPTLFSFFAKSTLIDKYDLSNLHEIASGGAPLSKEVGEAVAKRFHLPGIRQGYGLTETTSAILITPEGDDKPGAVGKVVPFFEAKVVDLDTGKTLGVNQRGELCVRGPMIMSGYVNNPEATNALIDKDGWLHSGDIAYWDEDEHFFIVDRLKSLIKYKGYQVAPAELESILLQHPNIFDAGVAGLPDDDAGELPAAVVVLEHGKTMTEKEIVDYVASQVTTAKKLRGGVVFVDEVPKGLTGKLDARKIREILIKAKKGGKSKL
Streptavidin (Streptomyces avidinii), sequence (P22629 whole entry, looked up): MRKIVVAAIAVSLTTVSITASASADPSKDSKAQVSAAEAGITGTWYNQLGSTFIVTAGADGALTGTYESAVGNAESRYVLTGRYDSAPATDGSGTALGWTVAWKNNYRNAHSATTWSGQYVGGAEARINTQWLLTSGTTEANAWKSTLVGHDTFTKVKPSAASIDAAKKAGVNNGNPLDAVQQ
Fibroblast growth factor 2 (Homo sapiens), sequence (P09038 whole entry, looked up): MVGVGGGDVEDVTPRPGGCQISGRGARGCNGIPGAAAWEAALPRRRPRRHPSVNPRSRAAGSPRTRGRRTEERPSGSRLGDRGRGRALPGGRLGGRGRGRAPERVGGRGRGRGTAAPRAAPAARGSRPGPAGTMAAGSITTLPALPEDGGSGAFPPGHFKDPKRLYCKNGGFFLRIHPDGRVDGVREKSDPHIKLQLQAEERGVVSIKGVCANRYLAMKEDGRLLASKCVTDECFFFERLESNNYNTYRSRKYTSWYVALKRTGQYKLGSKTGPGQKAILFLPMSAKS
Follistatin (Homo sapiens), sequence (P19883 whole entry, looked up): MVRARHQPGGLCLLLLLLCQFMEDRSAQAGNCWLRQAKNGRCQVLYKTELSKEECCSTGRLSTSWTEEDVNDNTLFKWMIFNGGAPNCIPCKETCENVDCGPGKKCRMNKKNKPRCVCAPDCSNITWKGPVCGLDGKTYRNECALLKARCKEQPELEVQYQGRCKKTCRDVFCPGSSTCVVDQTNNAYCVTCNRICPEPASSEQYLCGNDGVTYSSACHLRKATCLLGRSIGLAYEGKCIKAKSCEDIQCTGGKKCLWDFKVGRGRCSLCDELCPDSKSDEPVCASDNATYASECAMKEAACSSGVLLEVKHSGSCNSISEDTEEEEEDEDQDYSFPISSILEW

Consider `COCCOC(=O)N1C(=O)[C@@]2(c3cc(C#Cc4ccc(OC)cc4)ccc31)[C@H](C(N)=O)[C@H]1C(=O)O[C@H](c3ccccc3)[C@H](c3ccccc3)N1[C@@H]2c1ccc(O)cc1`, for which the composite z-score is -0.994 in experiment [1]; -0.923 in experiment [2]; -0.582 in experiment [3]; -1.48 in experiment [4]; -0.694 in experiment [5]; -2.13 in experiment [6]. The composite z-score is -2.08 in the experiment on Lefty1; 0.17 in experiment [8]; 0.115 in [10]; -1.23 in [15]; 0.295 in experiment [16]; -1.2 in the experiment with Torsin-1A (Homo sapiens) [17]. Besides, the values for the composite z-score (with Torsin-1A (Homo sapiens) [18]; in [19]) were -1.29 and -0.692, respectively. Besides, the z-score in [7] was -0.335; in experiment [9] it was -0.245 (inactive); in experiment [11], -4.24 (inactive); in experiment [12], 0.0989 (inactive); in experiment [13] it was 0.0776 (inactive); in experiment [14], -0.844 (inactive).

As to `C=CCC(OC(C)=O)[C@@H]1[C@@H](N(Cc2ccc(-c3ccccc3)cc2)C(=O)c2ccc(C)cc2)c2cc(OCCCO)ccc2N1C(=O)Cc1ccc(OC)cc1` (stereo not given in full), the composite z-score in experiment [1] is -0.109; in experiment [2], -0.33; in experiment [3] it was -0.026; in experiment [4] it was 0.386; in [5], 0.534; in [6], -0.177. For the same compound, the composite z-score is 0.0835 with Lefty1; 0.115 in [8]; -0.0283 in experiment [10]; 1.36 in [15]; -0.101 in [16]; -0.691 with Torsin-1A (Homo sapiens) [17]. The values for the composite z-score (with Torsin-1A (Homo sapiens) [18]; in experiment [19]) were -0.0431 and 0.726, respectively. Also, the z-score is 1.85 in experiment [7]; -1.58 (inactive) in [9]; -0.536 (inactive) in experiment [11]; 0.307 (inactive) in experiment [12]; 0.904 (inactive) in [13]; 0.429 (inactive) in experiment [14].

On to `CO[C@H]1O[C@H](CO)[C@@H](OC(=O)Nc2ccc3c(c2)OCO3)[C@H](OC(=O)Nc2ccc3c(c2)OCO3)[C@H]1OC(=O)Nc1ccc2c(c1)OCO2`, for which the composite z-score came to 2.47 in experiment [1]; 1.22 in experiment [2]; 0.0847 in experiment [3]; 0.86 in experiment [4]; 1.23 in [5]; 0.506 in experiment [6]. Further, the composite z-score in the experiment with Lefty1 was determined as 0.683; in experiment [8] it was 1.02; in [10], 0.158; in experiment [15], 0.697; in [16], 0.297; in the experiment with Torsin-1A (Homo sapiens) [17] it was 0.713. The results for the composite z-score (with Torsin-1A (Homo sapiens) [18]; in [19]) were 1.74 and 0.942, respectively. Also, the z-score was -0.641 in [7]; -5.43 (inactive) in experiment [9]; -1.2 (inactive) in [11]; -0.416 (inactive) in experiment [12]; 1.05 (inactive) in experiment [13]; -0.808 (inactive) in experiment [14].

As for `O=C1C2C=CC(C(O)c3ccccn3)N(Nc3ccccc3F)C2C(=O)N1c1ccccc1` (stereo not given), the composite z-score was -0.0724 in experiment [1]; 0.525 in experiment [2]; 1.27 in [3]; 0.696 in [4]; 0.101 in [5]; -0.0308 in [6]. Moreover, the composite z-score is -0.377 with Lefty1; 0.253 in [8]; -0.0672 in [10]; 0.429 in [15]; -0.0986 in experiment [16]; 0.456 in the experiment with Torsin-1A (Homo sapiens) [17]. Also, the composite z-score with Torsin-1A (Homo sapiens) [18] is 0.432; in experiment [19] it was -0.461. For the same compound, the z-score was 1.03 in experiment [7]; -0.323 (inactive) in experiment [9]; 0.894 (inactive) in experiment [11]; -0.62 (inactive) in experiment [12]; -0.708 (inactive) in experiment [13]; 0.901 (inactive) in experiment [14].

In the case of `C=CCN1C(=O)[C@@]2(O[C@@H](CCO)[C@H]([Si](C)(C)c3ccc(OC)cc3)[C@H]2C)c2cc(N3C(=O)COc4ccccc43)ccc21`, the composite z-score is 1.52 in experiment [1]; 1.02 in experiment [2]; 0.346 in experiment [3]; 0.578 in [4]; 0.25 in [5]; 0.27 in [6]. Also, the composite z-score in the experiment on Lefty1 was 0.0865; in [8], 0.577; in [10], 0.564; in experiment [15], 0.83; in [16], -0.101; with Torsin-1A (Homo sapiens) [17], -0.048. Besides, the values for the composite z-score (with Torsin-1A (Homo sapiens) [18]; in [19]) were -0.0358 and 0.531, respectively. Besides, the z-score in [7] was -0.839; in experiment [9] it was -0.401 (inactive); in experiment [11] it was -7.99 (inactive); in experiment [12], 0.798 (inactive); in experiment [13] it was 26 (active); in experiment [14], -4.06 (inactive).

The record behind these values is PubChem BioAssay.
